# Compound activity from PubChem.
# IL1B secr inh – inhibitors of inflammasome signaling (IL-1 beta secretion). THP-1 LPS/ATP IL-1B secretion, AlphaLISA, 16 h; stronger effect = lower value. activity change, % at 57.5 µM. AID 743279. 360,000 compounds, 4.7% hits; in the data active = activity change below about -50%; inconclusive = mostly about -30% to -49%; note: % is set by controls: 0 for no effect and ±100 for the full control effect
#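 THP-1 cells pretreated 1 hr with compounds (up to 57.5 uM final), then stimulated with LPS (250 ng/mL final) plus ATP (1.25 mM final); secreted IL-1B measured by AlphaLISA after 16 hr, decreased signal indicating inhibition.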
# SW480 rerep – inducers of DNA re-replication in SW480 colon cancer cells; Potency, µM (highest dose often 46.1 µM), inactives show at the top dose re-replication activation, usual class: activators; SW480 DNA re-replication, Hoechst DNA content imaging, 48 h; 340,000 compounds, 1.8% hits; note: potency is the fitted concentration of half-maximal effect; % of control where 0% means no effect; nearly all actives have a fitted effect of over 55% in size
#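 Hoechst fluorescence of nuclei (405 nm excitation, 500-530 nm emission) measured by plate-scanning imager after 48 hr compound exposure at 37 C; re-replication scored as increased number of nuclei with elevated intensity.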
# DT40 TDP1 no CPT – qHTS for Inhibitors of human tyrosyl-DNA phosphodiesterase 1 (TDP1): qHTS in cells in absence of CPT | DT40 Tdp1-/- hTDP1 cells, no CPT, ATP luminescence, 48 h | Potency, µM (titrated, usually from 46.2 µM), for inactives: top-dose activity change, negative = growth inhibition, actives largely listed as inhibitors | 420,000 compounds, 15% hits | AID 686978, 2013; note: potency is the fitted concentration of half-maximal effect; % is set by controls: 0 for no effect and ±100 for the full control effect; nearly all actives have a fitted effect of over 55% in size
#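 A cellular qHTS used chicken DT40 cells lacking endogenous Tdp1 but carrying stably transfected human TDP1. Compounds were applied without camptothecin, and cell growth kinetics were judged by ATP-dependent luminescence after ≥48 hr.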
# MCF10A rerep – inducers of DNA re-replication in MCF 10A breast cells. MCF 10A DNA re-replication, Hoechst nuclear intensity, 48 h. Potency, µM (series often up to 46.1 µM), for the others: top-dose activity, positive = re-replication, actives largely listed as activators. 350,000 compounds, 2.9% hits. AID 624296; note: potency is the fitted concentration of half-maximal effect; % of control where 0% means no effect; nearly all actives have a fitted effect of over 50% in size
# BCR signal inh – inhibitors of chronic active B-cell receptor signaling; ABC-DLBCL IkBa-CBG/CBR reporter, luminescence ratio, 4 h; Potency, µM (titrated, usually from 46.1 µM), without a hit: at the highest dose activity change, negative = inhibition, usual class: inhibitors; 340,000 compounds, 0.05% hits; AID 493014; active = well fitted inhibition curve with a large enough effect in the signal ratio, with a control signal flat, not every such curve was filed as active; inconclusive = small, poorly fitted or top-dose-only effect, or effect the other way, or a change in a side signal; the % refers to the signal ratio;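 note: potency is the fitted concentration of half-maximal effect; plate controls were basal doxycycline-induced cells for no effect and cells given 10 µM MG132 for full effect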
#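 TMD8 ABC-DLBCL cells carrying doxycycline-inducible green luciferase fused to IkappaBalpha plus unfused red luciferase were exposed to compounds (up to 46 uM) for 4 hrs at 37C. Activity came from the overlap-corrected green/red luminescence ratio.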
# TDP1 cell CPT – growth inhibition of DT40 Tdp1-/-;hTDP1 cells with camptothecin (screen for TDP1 inhibitors) | 420,000 compounds, 12% hits | Potency, µM (top dose mostly 46.2 µM), for the others: at the top dose activity change, negative = growth inhibition, most hits filed as inhibitors | chicken DT40 Tdp1-/-;hTDP1 cells + 20 nM CPT, ATP luminescence, 48 h; note: potency is the fitted concentration of half-maximal effect; % is set by controls: 0 for no effect and ±100 for the full control effect; nearly all actives have a fitted effect of over 55% in size
#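 Chicken DT40 Tdp1-/- cells stably complemented with human TDP1 were seeded at 400 cells/well in medium containing 20 nM camptothecin, exposed to pin-transferred compounds, and grown at 37 °C for at least 48 hr. Viability was read as ATP luminescence.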
# * marks the source's active call; other numbers are inactive results; ? = inconclusive; · = no result given; [ ] = dose if it differs, or a comment. Hits are enriched below; roughly 19% of the tested compounds scored in any of these assays. Unless noted, calls come from the whole dose curve; as a rule, active = well fitted curve in the direction sought with a large enough effect; inconclusive = small, poorly fitted or top-dose-only effect, or another doubt; inactive = no such curve, though single readings can be large; an effect the other way counts as inactive or inconclusive.
SMILES,IL1B secr inh,SW480 rerep,DT40 TDP1 no CPT,MCF10A rerep,BCR signal inh,TDP1 cell CPT
COc1ccc(C(=O)Nc2ccc(N3CCOCC3)cc2)cc1OC,-9.0,-3.4%,?,12.6%,-8.6%,?
CC(C)NCCCCOc1ccc(Br)cc1Cl,-7.1,14.3%,18.4µM*,21.6%,?,23.1µM*
O=C1CC(=O)N2N=C(c3ccc([N+](=O)[O-])cc3)SC2=N1,5.4,1.6%,?,-10.7%,-1.0%,1.3%
O=C(N/N=C/c1ccc(Cl)c([N+](=O)[O-])c1)c1cc(-c2ccccc2)nc2ccccc12,60.5,-9.9%,7.31µM*,11.6µM*,-7.0%,6.51µM*
Cc1ccc(S(=O)(=O)NCCCCCC(=O)Nc2c(C)n(C)n(-c3ccccc3)c2=O)cc1,-6.9,4.7%,-28.5%,-0.1%,1.1%,-2.7%
O=C(CSc1oc(-c2ccco2)nc1S(=O)(=O)c1ccc(Cl)cc1)Nc1ccc(F)cc1,·,·,-6.4%,·,·,-28.5%
COc1ccc(C2=C(C)C(N3CCC(C(=O)NCc4ccco4)CC3)=NS2(=O)=O)cc1,·,·,?,·,·,-27.5%
O=C(NCC1CCC2(CCN(Cc3cc4ccccc4o3)CC2)O1)c1ccccc1 (configuration not stated),·,·,-11.8%,·,·,9.6%[9.04 µM]
COc1ccccc1CN1CCC(CNS(=O)(=O)c2cc(-c3onc(C)c3C)ccc2OC)CC1,?,?,20.6µM*,9.9%,-11.1%,20.6µM*
COCCN1C(=O)CCC1(C)C(=O)NC1CCCCC1 (configuration not stated),18.8,·,9.5%,·,·,8.3%
CCOc1ccccc1NC(=O)Cc1coc2ccc(C)cc12,27.5,-5.5%[1.84 µM],16.4µM*,-21.0%,-1.2%,?
Cn1c(O)c(N=NC(N)=S)c2ccccc21,·,-4.7%,5.31µM*,13.6%,·,6.68µM*
CN(C)c1ccc(/C=N/N=C(N)N)cc1[N+](=O)[O-],?,-2.5%,13µM*,16.5%,-0.1%,?
O=C(c1ccc(S(=O)(=O)N2CCCCCC2)cc1)N(c1ccccn1)C1CCCCC1,19.7,7.8%,?,?,0.2%,?
O=C(CC[C@H]1O[C@@H](n2cnc3c(NC(=O)c4ccccc4)ncnc32)[C@H](O)[C@@H]1O)NCc1ccco1,102.2,·,1.0%,·,·,9.9%
COc1ccc(-n2c(SC3CCOC3=O)nc3ccccc3c2=O)cc1OC (configuration not stated),-13.5,-4.6%,2.6%,1.0%,1.6%,-14.0%
Cc1ccc(-c2nnc3c(C(F)(F)F)nc4ccccc4n23)cc1,-25.9,16.4µM*,20.6µM*,?,-1.0%,20.6µM*
CCOC(=O)CC1c2nc3ccccc3cc2CN1C(=O)OCC (configuration not stated),41.4,·,?,·,·,?
NS(=O)(=O)c1cccc(NC(=S)NC(=O)C23CC4CC(CC(C4)C2)C3)c1,-86.5*,2.7%,20.6µM*,?,-0.8%,?
CC(C)(CNC(=O)c1ccc(-c2ccccc2Cl)o1)N1CCOCC1,-55.6*,-2.9%,?,20.0%,?,-29.4%
CCCOc1ccc(CSc2nnc(CCC)n2N)cc1,-14.4,-1.6%,-23.0%,1.5%,-0.4%,-18.7%
CC1CC(C)CN(CC(=O)c2c[nH]c3ccccc23)C1 (configuration not stated),-3.6,-0.7%,23.1µM*,9.1%,-17.1%,?
COc1cc(-c2cc(OC)c3c(C)oc(C)c3c(=O)c2)ccc1OC(=O)c1ccccc1F,·,·,20.6µM*,·,·,8.2µM*
CC1(C)C=Cc2c(cc3occ(-c4ccc5c(c4)OCO5)c(=O)c3c2O)O1,·,·,-0.7%,·,·,-0.4%
CC(C)c1ccc(NC(=O)N2CCc3ccccc3C2)cc1,-59.1*,-7.2%,?,4.5%,?,?
SMILES,IL1B secr inh,SW480 rerep,DT40 TDP1 no CPT,MCF10A rerep,BCR signal inh,TDP1 cell CPT
CC[C@H](C)[C@H]1O[C@]2(CC[C@@H]1C)C[C@@H]1C[C@@H](CC=C(C)[C@@H](O[C@H]3C[C@H](OC)[C@@H](O[C@H]4C[C@H](OC)[C@@H](O)[C@H](C)O4)[C@H](C)O3)[C@@H](C)C=CC=C3CO[C@@H]4[C@H](O)C(C)=C[C@@H](C(=O)O1)[C@]34O)O2,-28.9,-8.9%,3.66µM*,?,·,3.66µM*
CCCc1ccc(S(=O)(=O)NCc2nnc(SC)n2C)cc1,0.7,1.1%,-11.5%,10.2%,6.6%,-6.3%
O=c1sc2ccccc2c(=O)n1Cc1ccccc1F,43.1,-10.1%,-14.2%,-0.6%,-17.1%,11.2%
Cc1ccc2occ(CC(=O)Nc3ccc(Cl)c(C(F)(F)F)c3)c2c1,·,·,16.4µM*,·,·,20.6µM*
Cc1onc(-c2ccccc2)c1C(=O)N=C(N)c1ccc(C(F)(F)F)cc1,10.6,11.6%,-5.2%,?,-0.6%,3.0%
CN(C)S(=O)(=O)Oc1ccc(C(=O)Nc2cccc(Cl)c2)cc1,?,-4.0%,-17.5%,?,?,24.0%
C=C1CCC[C@]2(C)C[C@H]3OC(=O)C(CN4CC(C)OC(C)C4)[C@H]3C[C@@H]12 (some centres not stated),-71.4*,?,?,?,?,?
COc1ccc(S(=O)(=O)NCc2ccncc2)cc1OC,0.1,-4.1%,14.1µM*,-19.0%,-4.0%,12.6µM*
COCCNc1ncnc2c1ncn2[C@H]1CN(Cc2cc(OC)c(OC)c(OC)c2)C[C@@H](CO)O1,7.6,·,-5.2%,·,·,-9.1%
O=C(NCCc1c[nH]c2ccccc12)C1CCC(=O)N(CCc2cccc(F)c2)C1 (configuration not stated),21.3,12.1%,8.2µM*,-1.3%,2.1%,?
C/C(=N\NC(=O)c1csc2ccccc12)c1ccc(O)cc1,-7.7,-6.0%,9.2µM*,9.7%,?,?
CC(=O)Nc1ccccc1-c1nc2ccccc2n(Cc2cccc(Br)c2)c1=O,·,·,?,·,·,-3.8%
Oc1ccc(-c2cn3c(n2)SCC3)cc1,-17.2,-5.9%,-22.1%,0.8%,-11.7%,-18.4%
COc1cc(/C=C(/C#N)c2ccccc2F)ccc1OCc1ccccc1,-20.2,-7.2%,18.4µM*,?,14.7%,16.4µM*
COc1ccc(CCN(C)Cc2ccc(OC)c(OCc3ccccc3)c2)cc1OC,-21.0,?,23.1µM*,23.0%,-1.7%,?
